Source: PubChem BioAssay AID1159580 (chemical genetic matrix, 2015)
Several values for one entry are separate records, joined by “and”; a condition that tells them apart may be missing. Identical values can stand only once. Screen size: about 5,500 compounds; about 2,000 (36%) were called active. About 18% were inconclusive and are not listed. Rule as the data show it: active = normalized growth mostly below about 0.91 (no sharp cut-off); inconclusive = no clear call, values can overlap the other calls; inactive = mostly above about 0.92. The list shows a part of the results.

Test: chemical genetic growth profiling, strain panel (AID 1159580);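 also: tested at 20 µM; growth read once vehicle control cultures reached saturation at 30 °C; 1 = growth at the plate median or of vehicle wells; lower values mean less growth of the strain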
Conditions: S. cerevisiae deletion strains, growth OD
[1] = locus YBR229C, strain ROT2, stronger effect = lower value
[2] = locus YDL101C, strain DUN1, stronger effect = lower value
[3] = locus YDR150W, strain NUM1, stronger effect = lower value
[4] = locus YHR030C, strain SLT2, stronger effect = lower value
[5] = locus YJR043C, strain POL32, stronger effect = lower value
[6] = locus YJR075W, strain HOC1, stronger effect = lower value
[7] = locus YLR039C, strain RIC1, stronger effect = lower value
[8] = locus YLR262C, strain YPT6, stronger effect = lower value
[9] = locus YPL241C, strain CIN2, stronger effect = lower value
[10] = locus YAL013W, strain DEP1, stronger effect = lower value
[11] = locus YGR078C, strain PAC10, stronger effect = lower value
[12] = locus YGR229C, strain SMI1, stronger effect = lower value
[13] = locus YNL322C, strain KRE1, stronger effect = lower value

Measured: normalized growth

CC1(C)CC23C(=O)CCC(O)C2(C)CCC13 (stereo unspecified)
inactive: locus YAL021C, strain ccr4, stronger effect = lower value 0.956 | locus YAL026C, strain drs2, stronger effect = lower value 0.989 | locus YAL030W, strain snc1, stronger effect = lower value 0.979 | locus YBL061C, strain skt5, stronger effect = lower value 0.99 | locus YBR009C, strain hhf1, stronger effect = lower value 1.02 | locus YBR021W, strain FUR4, stronger effect = lower value 0.995 | locus YBR023C, strain chs3, stronger effect = lower value 0.993 | locus YBR171W, strain sec66, stronger effect = lower value 0.974 | [1] 1.01 | locus YBR231C, strain swc5, stronger effect = lower value 1.01 | locus YBR279W, strain paf1, stronger effect = lower value 0.987 | locus YCL011C, strain gbp2, stronger effect = lower value 0.979 | locus YCL016C, strain dcc1, stronger effect = lower value 0.967 | locus YCL029C, strain bik1, stronger effect = lower value 1 | locus YCL069W, strain vba3, stronger effect = lower value 0.984 | locus YCR088W, strain abp1, stronger effect = lower value 0.985 | locus YDL005C, strain med2, stronger effect = lower value 0.97 | locus YDL035C, strain GPR1, stronger effect = lower value 1.01 | locus YDL040C, strain nat1, stronger effect = lower value 0.991 | locus YDL074C, strain BRE1, stronger effect = lower value 1.05 | [2] 1.04 | locus YDL185W, strain tfp1, stronger effect = lower value 1.01 | locus YDL192W, strain arf1, stronger effect = lower value 1 | locus YDR001C, strain nth1, stronger effect = lower value 0.986 | locus YDR069C, strain doa4, stronger effect = lower value 0.967 | locus YDR101C, strain arx1, stronger effect = lower value 0.983 | locus YDR137W, strain rgp1, stronger effect = lower value 0.974 | [3] 1 | locus YDR159W, strain sac3, stronger effect = lower value 0.988 | locus YDR162C, strain NBP2, stronger effect = lower value 1.01 | locus YDR195W, strain ref2 0.957 | locus YDR297W, strain sur2, stronger effect = lower value 1.01 | locus YDR318W, strain mcm21, stronger effect = lower value 1 | locus YDR334W, strain swr1, stronger effect = lower value 0.978 | locus YDR335W, strain msn5, stronger effect = lower value 0.989 | locus YDR388W, stronger effect = lower value 1.02 | locus YDR392W, strain spt3, stronger effect = lower value 0.939 | locus YDR502C, strain sam2, stronger effect = lower value 1.03 | locus YEL003W, strain gim4, stronger effect = lower value 0.989 | locus YEL037C, strain rad23, stronger effect = lower value 0.981 | locus YEL061C, strain CIN8 (second series), stronger effect = lower value 0.985 | locus YER015W, strain faa2, stronger effect = lower value 0.989 | locus YER016W, strain bim1, stronger effect = lower value 0.961 | locus YER110C, stronger effect = lower value 1.03 | locus YER111C, strain swi4, stronger effect = lower value 0.971 | locus YER155C, strain BEM2 (second series), stronger effect = lower value 0.985 | locus YER155C, strain BEM2, stronger effect = lower value 1 | locus YER167W, strain BCK2, stronger effect = lower value 0.997 | locus YFR010W, strain ubp6, stronger effect = lower value 1 | locus YGL078C, strain dbp3, stronger effect = lower value 1.02 | locus YGL086W, strain mad1, stronger effect = lower value 1.01 | locus YGL167C, strain pmr1, stronger effect = lower value 0.976 | locus YGL173C, strain kem1, stronger effect = lower value 0.978 | locus YGL227W, strain vid30, stronger effect = lower value 0.983 | locus YGL240W, strain doc1, stronger effect = lower value 1.01 | locus YGL248W, strain PDE1, stronger effect = lower value 1.06 | locus YGL253W, strain hxk2, stronger effect = lower value 0.984 | locus YGR135W, strain pre9, stronger effect = lower value 1.08 | locus YGR252W, strain gcn5, stronger effect = lower value 1.05 | locus YHR013C, strain ard1, stronger effect = lower value 0.952 | locus YHR027C, strain rpn1, stronger effect = lower value 0.987 | [4] 1 and 1.03 | locus YHR079C, strain IRE1 (second series), stronger effect = lower value 1.01 | locus YHR079C, strain IRE1, stronger effect = lower value 1.04 | locus YHR094C, strain hxt1, stronger effect = lower value 1.01 | locus YHR129C, strain ARP1, stronger effect = lower value 1.01 | locus YHR142W, strain chs7, stronger effect = lower value 0.96 | locus YHR200W, strain rpn10, stronger effect = lower value 1.02 | locus YIL066C, strain RNR3, stronger effect = lower value 1.01 | locus YIL073C, strain SPO22, stronger effect = lower value 1.08 | locus YIL125W, strain kgd1, stronger effect = lower value 0.998 | locus YIR030C, strain dcg1, stronger effect = lower value 1.02 | locus YJL092W, strain hpr5, stronger effect = lower value 0.994 | locus YJL095W, strain BCK1 (second series), stronger effect = lower value 0.98 | locus YJL095W, strain BCK1, stronger effect = lower value 1.1 and 1.04 | locus YJL115W, strain asf1, stronger effect = lower value 0.97 | locus YJL129C, strain trk1, stronger effect = lower value 0.955 | locus YJL134W, strain LCB3, stronger effect = lower value 1.01 | locus YJL154C, strain vps35, stronger effect = lower value 0.969 | locus YJL164C, strain tpk1, stronger effect = lower value 0.997 | locus YJL166W, strain qcr8, stronger effect = lower value 1.01 | locus YJL168C, strain set2, stronger effect = lower value 0.996 | locus YJL187C, strain SWE1 (second series), stronger effect = lower value 1.05 | [5] 0.983 | locus YJR066W, strain TOR1, stronger effect = lower value 0.972 | [6] 1.03 | locus YKL009W, strain mrt4, stronger effect = lower value 1.03 | locus YKL068W, stronger effect = lower value 1 | locus YKL085W, strain MDH1 (second series), stronger effect = lower value 1.01 | locus YKL085W, strain MDH1, stronger effect = lower value 1.01 | locus YKL160W, strain elf1, stronger effect = lower value 0.974 | locus YKL190W, strain CNB1, stronger effect = lower value 1.01 | locus YKR001C, strain vps1, stronger effect = lower value 1.04 | locus YKR026C, strain gcn3, stronger effect = lower value 0.99 | locus YKR091W, strain srl3, stronger effect = lower value 0.989 | locus YLL001W, strain dnm1, stronger effect = lower value 0.99 | locus YLL026W, stronger effect = lower value 0.994 | locus YLL041C, strain sdh2, stronger effect = lower value 0.985 | locus YLR027C, strain aat2, stronger effect = lower value 0.992 | [7] 1.13 | locus YLR058C, strain SHM2, stronger effect = lower value 1.03 | locus YLR102C, strain apc9, stronger effect = lower value 1 | locus YLR113W, strain HOG1, stronger effect = lower value 1.03 | locus YLR221C, strain rsa3, stronger effect = lower value 1.01 | locus YLR258W, strain gsy2, stronger effect = lower value 0.984 | locus YLR262C, strain YPT6 (second series), stronger effect = lower value 1.01 | [8] 1.07 | locus YLR268W, strain sec22, stronger effect = lower value 0.995 | locus YLR320W, strain mms22, stronger effect = lower value 0.997 | locus YLR330W, strain CHS5, stronger effect = lower value 1.02 | locus YLR342W, strain FKS1 (second series), stronger effect = lower value 1.01 | locus YLR342W, strain FKS1, stronger effect = lower value 0.977 | locus YLR357W, strain rsc2, stronger effect = lower value 0.956 | locus YLR370C, strain arc18, stronger effect = lower value 0.981 | locus YLR371W, strain rom2, stronger effect = lower value 0.995 | locus YLR384C, strain iki3, stronger effect = lower value 0.952 | locus YLR418C, strain cdc73, stronger effect = lower value 1.05 | locus YML016C, strain PPZ1, stronger effect = lower value 1.02 | locus YML032C, strain rad52, stronger effect = lower value 1.01 | locus YML120C, strain ndi1, stronger effect = lower value 0.984 | locus YML124C, strain tub3, stronger effect = lower value 1 | locus YMR058W, strain fet3, stronger effect = lower value 0.987 | locus YMR078C, strain ctf18, stronger effect = lower value 1.02 | locus YMR125W, strain sto1, stronger effect = lower value 0.986 | locus YMR129W, stronger effect = lower value 0.981 | locus YMR205C, strain PFK2, stronger effect = lower value 0.999 | locus YMR223W, strain ubp8, stronger effect = lower value 1.02 | locus YMR231W, strain pep5, stronger effect = lower value 0.991 | locus YMR307W, strain GAS1, stronger effect = lower value 1.08 | locus YNL067W, strain RPL9B, stronger effect = lower value 1.03 | locus YNL071W, strain lat1, stronger effect = lower value 0.991 | locus YNL183C, strain NPR1, stronger effect = lower value 0.973 | locus YNL209W, strain ssb2, stronger effect = lower value 0.988 | locus YNL233W, strain BNI4, stronger effect = lower value 1.06 | locus YNL248C, strain rpa49, stronger effect = lower value 0.951 | locus YNL250W, strain rad50, stronger effect = lower value 1.02 | locus YNL271C, strain bni1, stronger effect = lower value 0.999 | locus YNL298W, strain CLA4, stronger effect = lower value 1.01 | locus YNL307C, strain MCK1, stronger effect = lower value 1.02 | locus YNL322C, strain KRE1 (second series), stronger effect = lower value 1 | locus YNR049C, strain mso1, stronger effect = lower value 0.972 | locus YNR052C, strain pop2, stronger effect = lower value 1.03 | locus YOL012C, strain htz1 1.22 | locus YOL147C, strain pex11, stronger effect = lower value 1.02 | locus YOR001W, strain rrp6, stronger effect = lower value 1.02 | locus YOR061W, strain CKA2, stronger effect = lower value 1.01 | locus YOR069W, strain VPS5, stronger effect = lower value 1.01 | locus YOR070C, strain gyp1, stronger effect = lower value 0.987 | locus YOR080W, strain dia2, stronger effect = lower value 0.981 | locus YOR083W, strain WHI5, stronger effect = lower value 0.979 | locus YOR106W, strain vam3, stronger effect = lower value 0.962 | locus YOR136W, strain idh2, stronger effect = lower value 1.01 | locus YOR144C, strain elg1, stronger effect = lower value 1.01 | locus YOR184W, strain ser1, stronger effect = lower value 0.994 | locus YOR231W, strain MKK1, stronger effect = lower value 1.05 | locus YOR265W, strain rbl2, stronger effect = lower value 1 | locus YOR270C, strain vph1, stronger effect = lower value 0.976 | locus YOR290C, strain snf2, stronger effect = lower value 0.977 | locus YOR316C, strain cot1, stronger effect = lower value 1.01 | locus YPL051W, strain arl3, stronger effect = lower value 0.987 | locus YPL078C, strain atp4, stronger effect = lower value 0.981 | locus YPL106C, strain sse1, stronger effect = lower value 0.97 | locus YPL240C, strain hsp82, stronger effect = lower value 1 | [9] 1.01 | locus YPL256C, strain CLN2, stronger effect = lower value 1.04 | locus YPR119W, strain clb2, stronger effect = lower value 1 | locus YPR141C, strain kar3, stronger effect = lower value 1 | locus YPR163C, strain tif3, stronger effect = lower value 1.01 | locus YPR167C, strain met16, stronger effect = lower value 1.03 | strain wtn01, stronger effect = lower value 0.984

Cc1cc(S(=O)(=O)NCCNc2nccc(C(F)(F)F)n2)c(C)cc1Cl
inactive: [10] 1.01 | [1] 1.02 | locus YCL061C, strain MRC1, stronger effect = lower value 1.01 | [2] 1.01 | locus YDL134C, strain PPH21, stronger effect = lower value 0.998 | [3] 0.933 | locus YEL061C, strain CIN8, stronger effect = lower value 1.02 | [11] 1 | [12] 1.02 | [4] 0.957 | locus YHR087W, strain rtc3, stronger effect = lower value 1.01 | [5] 1.01 | [6] 1 | [7] 0.991 | locus YLR058C, strain SHM2 (second series), stronger effect = lower value 1.02 | locus YLR085C, strain ARP6, stronger effect = lower value 1.01 | [8] 1.01 | locus YML094W, strain GIM5, stronger effect = lower value 0.992 | locus YMR219W, strain ESC1, stronger effect = lower value 1.01 | locus YMR263W, strain SAP30, stronger effect = lower value 0.921 | locus YNL153C, strain GIM3, stronger effect = lower value 1.02 | locus YNL298W, strain CLA4 (second series), stronger effect = lower value 0.982 | [13] 1.01 | locus YNR030W, strain Alg12, stronger effect = lower value 1.02 | locus YOL006C, strain TOP1, stronger effect = lower value 1.02 | locus YPL055C, strain LGE1, stronger effect = lower value 1.01 | [9] 1.06 | locus YPR135W, strain CTF4, stronger effect = lower value 0.966

O=c1[nH]ccc2c(O)cccc12
inactive: [10] 0.996 | locus YAL040C, strain CLN3, stronger effect = lower value 0.999 | locus YCL061C, strain MRC1 (second series), stronger effect = lower value 0.996 | locus YDR363W, strain ESC2, stronger effect = lower value 1.02 | locus YER002W, strain NOP16, stronger effect = lower value 0.999 | [11] 1 | [12] 1.02 | locus YNL175C, strain NOP13, stronger effect = lower value 1.01 | locus YNL197C, strain WHI3, stronger effect = lower value 1.01 | locus YNL224C, strain SQS1, stronger effect = lower value 0.994 | [13] 1 | locus YOR083W, strain WHI5 (second series), stronger effect = lower value 1.06 | [9] 0.99
